# Reference: the supplement of paper PMC12282887
# ± gives the standard deviation of the averaged measurements.
# Assays:
# Experiment in all cases: promoter activity interaction Z-score (Lux/OD deviation from empty-vector control); higher = stronger promoter induction by the compound
# [1] = tested on: E. coli BW25113 acrABp lux reporter
# Summary of the method: (§1)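 E. coli BW25113 luxCDABE reporter strains grew at 37°C in 40 µl LB Lennox in 384-well plates, with OD600 and luminescence read every 30 min for 12 h. After integration over 0–8 h for wild type or 1–9 h for deletion strains, wells under 10% of the median growth value were removed. Each score is the Z-transformed residual of growth-normalised luminescence fitted against a control.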
# [2] = tested on: E. coli BW25113 micFp lux reporter
# Summary of the method: as §1
# [3] = tested on: E. coli BW25113 ompFp lux reporter
# Summary of the method: as §1
# [4] = tested on: E. coli BW25113 robp lux reporter
# Summary of the method: as §1
# [5] = tested on: E. coli BW25113 soxSp lux reporter
# Summary of the method: as §1
# [6] = tested on: E. coli BW25113 tolCp lux reporter
# Summary of the method: as §1
# [7] = 32.1 µg/ml, genetic background: wild type
# [8] = 32.1 µg/ml, genetic background: ΔmarA
# [9] = 32.1 µg/ml, genetic background: Δrob
# [10] = 32.1 µg/ml, genetic background: ΔsoxS
# [11] = 64.2 µg/ml, genetic background: wild type
# [12] = 64.2 µg/ml, genetic background: ΔmarA
# [13] = 64.2 µg/ml, genetic background: Δrob
# [14] = 64.2 µg/ml, genetic background: ΔsoxS
# [15] = 128.4 µg/ml, genetic background: wild type
# [16] = 128.4 µg/ml, genetic background: ΔmarA
# [17] = 128.4 µg/ml, genetic background: Δrob
# [18] = 128.4 µg/ml, genetic background: ΔsoxS
# [19] = 256.8 µg/ml, genetic background: wild type
# [20] = 256.8 µg/ml, genetic background: ΔmarA
# [21] = 256.8 µg/ml, genetic background: Δrob
# [22] = 256.8 µg/ml, genetic background: ΔsoxS
smiles,measurement,setting,value
CN(C)C(=O)C(CCN1CCC(O)(c2ccc(Cl)cc2)CC1)(c1ccccc1)c1ccccc1 [Loperamide],promoter activity interaction Z-score,[1]; [7],0.0421 ± 0.17
same,promoter activity interaction Z-score,[1]; [8],0.36 ± 0.083
same,promoter activity interaction Z-score,[1]; [9],-0.0142 ± 0.12
same,promoter activity interaction Z-score,[1]; [10],0.372 ± 0.34
same,promoter activity interaction Z-score,[1]; [11],-0.16 ± 0.23
same,promoter activity interaction Z-score,[1]; [12],0.126 ± 1.6
same,promoter activity interaction Z-score,[1]; [13],-0.00894 ± 0.11
same,promoter activity interaction Z-score,[1]; [14],0.114 ± 0.11
same,promoter activity interaction Z-score,[1]; [15],-0.237 ± 0.23
same,promoter activity interaction Z-score,[1]; [16],0.287 ± 0.52
same,promoter activity interaction Z-score,[1]; [17],-0.146 ± 0.17
same,promoter activity interaction Z-score,[1]; [18],0.111 ± 0.11
same,promoter activity interaction Z-score,[1]; [19],0.213 ± 0.0047
same,promoter activity interaction Z-score,[1]; [20],-1.07 ± 0.54
same,promoter activity interaction Z-score,[1]; [21],0.0923 ± 0.42
same,promoter activity interaction Z-score,[1]; [22],-0.358 ± 0.52
same,promoter activity interaction Z-score,[2]; [7],0.145 ± 0.076
same,promoter activity interaction Z-score,[2]; [8],0.0394 ± 0.035
same,promoter activity interaction Z-score,[2]; [9],0.0787 ± 0.17
same,promoter activity interaction Z-score,[2]; [10],-0.0846 ± 0.15
same,promoter activity interaction Z-score,[2]; [11],0.186 ± 0.1
same,promoter activity interaction Z-score,[2]; [12],0.0703 ± 0.0014
same,promoter activity interaction Z-score,[2]; [13],0.0931 ± 0.092
same,promoter activity interaction Z-score,[2]; [14],-0.0463 ± 0.045
same,promoter activity interaction Z-score,[2]; [15],0.0787 ± 0.19
same,promoter activity interaction Z-score,[2]; [16],0.0574 ± 0.025
same,promoter activity interaction Z-score,[2]; [17],0.0936 ± 0.24
same,promoter activity interaction Z-score,[2]; [18],-0.14 ± 0.12
same,promoter activity interaction Z-score,[2]; [19],-0.186 ± 0.52
same,promoter activity interaction Z-score,[2]; [20],-0.0712 ± 0.25
same,promoter activity interaction Z-score,[2]; [21],-0.12 ± 0.022
same,promoter activity interaction Z-score,[2]; [22],-0.469 ± 0.21
same,promoter activity interaction Z-score,[3]; [7],-0.00512 ± 0.32
same,promoter activity interaction Z-score,[3]; [8],0.262 ± 0.052
same,promoter activity interaction Z-score,[3]; [9],0.0272 ± 0.031
same,promoter activity interaction Z-score,[3]; [10],-0.21 ± 0.06
same,promoter activity interaction Z-score,[3]; [11],0.0346 ± 0.0034
same,promoter activity interaction Z-score,[3]; [12],-0.0766 ± 0.0049
same,promoter activity interaction Z-score,[3]; [13],-0.471 ± 0.21
same,promoter activity interaction Z-score,[3]; [14],-0.28 ± 0.26
same,promoter activity interaction Z-score,[3]; [15],-0.593 ± 0.28
same,promoter activity interaction Z-score,[3]; [16],-0.537 ± 0.65
same,promoter activity interaction Z-score,[3]; [17],-1.29 ± 0.17
same,promoter activity interaction Z-score,[3]; [18],-1.21 ± 0.3
same,promoter activity interaction Z-score,[3]; [19],0.202 ± 0.2
same,promoter activity interaction Z-score,[3]; [20],0.819 ± 0.3
same,promoter activity interaction Z-score,[3]; [21],-0.591 ± 0.47
same,promoter activity interaction Z-score,[3]; [22],0.54 ± 0.76
same,promoter activity interaction Z-score,[4]; [7],-0.195 ± 0.23
same,promoter activity interaction Z-score,[4]; [8],-0.672 ± 0.52
same,promoter activity interaction Z-score,[4]; [9],0.735 ± 0.061
same,promoter activity interaction Z-score,[4]; [10],0.0686 ± 0.097
same,promoter activity interaction Z-score,[4]; [11],0.0117 ± 0.077
same,promoter activity interaction Z-score,[4]; [12],-0.171 ± 0.68
same,promoter activity interaction Z-score,[4]; [13],0.22 ± 0.015
same,promoter activity interaction Z-score,[4]; [14],0.000621 ± 0.037
same,promoter activity interaction Z-score,[4]; [15],-0.524 ± 0.45
same,promoter activity interaction Z-score,[4]; [16],-0.323 ± 0.55
same,promoter activity interaction Z-score,[4]; [17],-0.996 ± 0.2
same,promoter activity interaction Z-score,[4]; [18],-0.571 ± 0.73
same,promoter activity interaction Z-score,[4]; [19],-1.15 ± 0.5
same,promoter activity interaction Z-score,[4]; [20],-0.901 ± 1.4
same,promoter activity interaction Z-score,[4]; [21],-2.1 ± 0.29
same,promoter activity interaction Z-score,[4]; [22],-1.78 ± 0.21
same,promoter activity interaction Z-score,[5]; [7],0.154 ± 0.15
same,promoter activity interaction Z-score,[5]; [8],-0.043 ± 0.059
same,promoter activity interaction Z-score,[5]; [9],0.355 ± 0.12
same,promoter activity interaction Z-score,[5]; [10],0.325 ± 0.045
same,promoter activity interaction Z-score,[5]; [11],-0.0625 ± 0.16
same,promoter activity interaction Z-score,[5]; [12],-0.0378 ± 0.015
same,promoter activity interaction Z-score,[5]; [13],0.149 ± 0.035
same,promoter activity interaction Z-score,[5]; [14],-0.0736 ± 0.2
same,promoter activity interaction Z-score,[5]; [15],0.0173 ± 0.089
same,promoter activity interaction Z-score,[5]; [16],0.196 ± 0.047
same,promoter activity interaction Z-score,[5]; [17],-0.0928 ± 0.32
same,promoter activity interaction Z-score,[5]; [18],-0.2 ± 0.021
same,promoter activity interaction Z-score,[5]; [19],-0.236 ± 0.14
same,promoter activity interaction Z-score,[5]; [20],-0.217 ± 0.25
same,promoter activity interaction Z-score,[5]; [21],-0.0806 ± 0.13
same,promoter activity interaction Z-score,[5]; [22],-0.169 ± 0.064
same,promoter activity interaction Z-score,[6]; [7],-0.194 ± 0.29
same,promoter activity interaction Z-score,[6]; [8],-0.0191 ± 0.39
same,promoter activity interaction Z-score,[6]; [9],-0.0299 ± 0.8
same,promoter activity interaction Z-score,[6]; [10],-0.292 ± 0.62
same,promoter activity interaction Z-score,[6]; [11],0.0244 ± 0.6
same,promoter activity interaction Z-score,[6]; [12],0.821 ± 0.86
same,promoter activity interaction Z-score,[6]; [13],-0.356 ± 0.33
same,promoter activity interaction Z-score,[6]; [14],0.551 ± 0.73
same,promoter activity interaction Z-score,[6]; [15],-0.426 ± 0.95
same,promoter activity interaction Z-score,[6]; [16],-0.198 ± 0.95
same,promoter activity interaction Z-score,[6]; [17],-0.855 ± 0.25
same,promoter activity interaction Z-score,[6]; [18],-0.596 ± 0.53
same,promoter activity interaction Z-score,[6]; [19],0.39 ± 0.18
same,promoter activity interaction Z-score,[6]; [20],0.271 ± 1.2
same,promoter activity interaction Z-score,[6]; [21],0.764 ± 1
same,promoter activity interaction Z-score,[6]; [22],0.351 ± 0.69
